Compound activity deposited in PubChem BioAssay by National Center for Advancing Translational Sciences (NCATS).
VP16 counter: VP16 counterscreen qHTS for inhibitors of ROR gamma transcriptional activity | Potency, µM (highest dose often 53.6 µM), for the others: top-dose activity, negative = inhibition, most hits filed as inhibitors | Drosophila S2 Gal4-VP16 UAS-luciferase, luminescence, 20 h | 310,000 tested, 3.5% active;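 further: Gal4-VP16 expression switched on by copper sulfate through the metallothionein promoter; potency means the concentration at half of the fitted maximal effect; nearly all actives have a fitted effect of over 50% in size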
Sfp inh: qHTS Assay for Inhibitors of Bacillus subtilis Sfp phosphopantetheinyl transferase (PPTase); 4'-phosphopantetheinyl transferase ffp (Bacillus subtilis), Q9F4F7; Biochemical Sfp PPTase activity, qHTS; Potency, µM, inactives show largest response in the series, negative = inhibition, hits mostly inhibitors; 310,000 tested, 3.5% active; AID 1490, 2009;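 further: the enzyme is Sfp with the accession as filed and its product quenches rhodamine fluorescence; potency means the concentration at half of the fitted maximal effect; 0% = enzyme reaction without inhibitor and -100% = no enzyme wells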
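Compounds were incubated with enzyme (final 15 nM) for 15 min at room temperature before substrate addition started the reaction. Fluorescence at 525 nm excitation, 598 nm emission was recorded immediately and after 30 minutes.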
PLK1 PBD inh: qHTS for Inhibitors of PLK1-PDB (polo-like kinase 1 - polo-box domain): Primary Screen; Potency, µM, for the others: max response, negative = inhibition, usual class: inhibitors; Serine/threonine-protein kinase PLK1 (Homo sapiens), P53350; Plk1 PBD binding of FITC phosphopeptide, fluorescence polarization; 360,000 tested, 2.8% active; further: potency means the concentration at half of the fitted maximal effect; series mostly up to about 57 µM; nearly all actives have a fitted effect of over 65% in size
ALDH1A1 inh: qHTS Assay for Inhibitors of Aldehyde Dehydrogenase 1 (ALDH1A1). AID 1030, 2008. Aldehyde dehydrogenase 1A1 (Homo sapiens), P00352. Purified ALDH1A1, NADH fluorescence, propionaldehyde substrate. 220,000 tested, 7.3% active. Potency, µM (titrated, usually from 75.3 µM), inactives show top-dose activity, negative = inhibition, most hits filed as inhibitors; active means well fitted inhibition curve with a large enough effect, not every such curve was filed as active; inconclusive means small, poorly fitted or top-dose-only effect, or another doubt; inactive means no such curve, though single readings can be large or run the other way;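 further: potency means the concentration at half of the fitted maximal effect; plate controls were no enzyme wells and a reference inhibitor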
RORg inh: qHTS for inhibitors of ROR gamma transcriptional activity; Nuclear receptor ROR-gamma (Mus musculus), P51450; AID 2551, 2010; 310,000 tested, 5.4% active; Drosophila S2 Gal4-RORgamma UAS-luciferase reporter, 20 h; Potency, µM (highest dose often 53.6 µM), inactives show at the highest dose activity change, negative = inhibition, actives largely listed as inhibitors; further: potency means the concentration at half of the fitted maximal effect; nearly all actives have a fitted effect of over 60% in size
Target sequence (P51450 whole entry, looked up, the tested form may be a part): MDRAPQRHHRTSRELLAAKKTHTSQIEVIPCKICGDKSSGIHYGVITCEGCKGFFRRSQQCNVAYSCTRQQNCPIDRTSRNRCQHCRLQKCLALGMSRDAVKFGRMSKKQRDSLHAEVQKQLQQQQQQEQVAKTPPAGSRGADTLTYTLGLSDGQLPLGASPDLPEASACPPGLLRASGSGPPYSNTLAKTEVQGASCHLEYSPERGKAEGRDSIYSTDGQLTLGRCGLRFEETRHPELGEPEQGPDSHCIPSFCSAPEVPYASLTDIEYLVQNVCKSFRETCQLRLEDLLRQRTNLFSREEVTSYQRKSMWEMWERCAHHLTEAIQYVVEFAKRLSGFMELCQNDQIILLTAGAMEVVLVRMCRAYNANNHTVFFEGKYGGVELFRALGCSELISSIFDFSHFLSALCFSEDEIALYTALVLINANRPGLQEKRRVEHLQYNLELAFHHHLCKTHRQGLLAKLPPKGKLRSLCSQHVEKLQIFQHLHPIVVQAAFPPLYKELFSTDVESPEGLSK
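Drosophila Schneider cells stably carrying a metallothionein-driven Gal4 DBD–ROR gamma fusion and a UAS-Photinus luciferase reporter were exposed to compound for 1 hr, then induced with copper sulfate (700 uM final) for 20 hr at ambient temperature before luminescence reading.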
Sfp PPTase conf: Confirmation qHTS Assay for Inhibitors of Bacillus subtilis Sfp phosphopantetheinyl transferase (PPTase); shares compounds with Sfp inh; Sfp PPTase enzymatic assay, qHTS titration; Potency, µM (series often up to 114 µM), inactives show top-dose activity change, negative = inhibition, most hits filed as inhibitors; 380 tested, 79% active; AID 2701, 2010;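 further: potency means the concentration at half of the fitted maximal effect; plate controls were uninhibited Sfp reaction for no effect and no enzyme control for full effect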
Target sequence (Q9F4F7 whole entry, looked up): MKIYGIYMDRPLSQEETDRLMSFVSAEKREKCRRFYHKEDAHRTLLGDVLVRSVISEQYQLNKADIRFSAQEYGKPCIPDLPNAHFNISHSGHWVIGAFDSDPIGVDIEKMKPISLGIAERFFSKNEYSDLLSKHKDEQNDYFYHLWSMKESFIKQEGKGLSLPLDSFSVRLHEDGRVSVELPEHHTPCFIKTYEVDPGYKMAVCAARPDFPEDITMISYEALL
Sfp PPTase gel: Gel-Based Assay for Inhibitors of Bacillus subtilis Sfp phosphopantetheinyl transferase (PPTase); shares compounds with Sfp inh; purified Sfp, gel-based phosphopantetheinylation read-out; Potency, µM, most hits filed as inhibitors; 210 tested, 20% active;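 active means potency below 100 µM; inconclusive means dose-dependent response but potency above 100 µM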;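 further: band intensities scaled against SCH202676 control wells before curve fitting; potency is an IC50 for inhibitors of Sfp transfer activity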
The depositor's hits bear a star; [ ] = remark or other dose. The list is not random: actives were taken first. Their share in the collection is about 12%. Unless noted, the call rests on the fitted dose curve; in most records, active means well fitted curve in the direction sought with a large enough effect; inconclusive means small, poorly fitted or top-dose-only effect, or another doubt; inactive means no such curve, though single readings can be large; an effect the other way counts as inactive or inconclusive. Unless noted, on the % scale 0 is the no-effect control and ±100 the full control effect.

`COC1CCC(C(=O)c2ccc3nc4c(cc3c2)CCCO4)CC1` (stereo not given) gave VP16 counter -11.3%, Sfp inh 6.8%, ALDH1A1 inh -4.1% and RORg inh 0.1%.
Cc1ccc(Nc2nc(-c3sc(NC(=O)c4ccco4)nc3C)cs2)cc1 was read as VP16 counter -1.3%, Sfp inh 15.8µM*, PLK1 PBD inh -6.7%, ALDH1A1 inh inconclusive, RORg inh inconclusive, Sfp PPTase conf 52.7µM* and Sfp PPTase gel inconclusive.
Screening S=C(NCCSCc1ccc(Cl)c(Cl)c1)Nc1ccccc1 returned PLK1 PBD inh -14.0%.
`O=c1ccc(-c2n[nH]c(=S)n2-c2ccc(F)c(Cl)c2)n[nH]1` gave VP16 counter 7.2%, Sfp inh -9.4%, PLK1 PBD inh -5.2%, ALDH1A1 inh -0.5% and RORg inh -38.4%.
NCC(O)C1CCCCCCC1 (stereo not given) was read as ALDH1A1 inh -11.0%.
For O=C(Nc1ccc(NC(=O)C2CC2)cc1)c1ccco1 the results were VP16 counter -12.3%, Sfp inh 6.8%, PLK1 PBD inh 3.4% and RORg inh -29.9%.
CC(C)NC[C@@H](O)c1ccc(O)c(O)c1 was read as VP16 counter -7.1%, Sfp inh 20µM*, PLK1 PBD inh -7.4%, ALDH1A1 inh -1.7%, RORg inh -38.2%, Sfp PPTase conf 46.9µM* and Sfp PPTase gel inactive.
For CNC1=CN=C(c2ccccc2)c2cc(Cl)ccc2N1 the results were VP16 counter -1.4%, Sfp inh 22.3%, ALDH1A1 inh 11.8% and RORg inh -15.2%.
`CCOC(=O)c1nn(-c2ccc(C)cc2)c(=O)c2c(N)scc12` gave VP16 counter 1.2%, Sfp inh 3.55µM*, PLK1 PBD inh -14.3%, ALDH1A1 inh 17.8µM*, RORg inh inconclusive and Sfp PPTase conf 18.7µM*.
Screening CCN(CC)C1=CC(=O)OC12CCCCC2 returned VP16 counter -12.0%, Sfp inh 35.5µM*, PLK1 PBD inh 10.6µM*, ALDH1A1 inh 14.1µM*, RORg inh 23.0% and Sfp PPTase conf inconclusive.
`COc1ccccc1C1=Nn2c(COc3ccccc3)nnc2SC1` gave VP16 counter -14.7%, Sfp inh 14.1µM*, ALDH1A1 inh 14.1µM*, RORg inh 8.0% and Sfp PPTase conf 10.5µM*.
Screening Cc1cccc(N2CCN(C(=O)C3CCC(=O)N(Cc4ccccc4F)C3)CC2)c1C (stereo not given) returned VP16 counter 1.1%, Sfp inh 2.8%, PLK1 PBD inh -0.7% and RORg inh 6.4%.
For O=C(CSc1ncnc2sc3c(c12)CCCCC3)NCc1ccco1 the results were VP16 counter 4.4%, Sfp inh 14.1µM*, PLK1 PBD inh -10.3%, ALDH1A1 inh 8.91µM*, RORg inh -1.4% and Sfp PPTase conf 52.7µM*.
`Clc1ccccc1-c1nn2c(-c3ccncc3)nnc2s1` gave Sfp inh 15.8µM*, PLK1 PBD inh 23.8µM*, ALDH1A1 inh 11.2µM*, RORg inh 0.2%[0.365 µM] and Sfp PPTase conf 13.2µM*.
CCN(CC)CCOc1ccc(/C(=C(\Cl)c2ccccc2)c2ccccc2)cc1 was read as VP16 counter -23.6%, Sfp inh -47.4%, PLK1 PBD inh -1.5%, ALDH1A1 inh -6.3% and RORg inh -30.8%.
`CC(C)C1Oc2ccccc2N(CC(=O)N(Cc2ccccn2)CC2CCCO2)C1=O` (stereo not given) gave VP16 counter 3.9%, Sfp inh 0.8%, PLK1 PBD inh -5.8%, ALDH1A1 inh -2.1% and RORg inh -3.5%[10 µM].
c1ccc(OCc2nnc3n2N=C(c2ccccc2)CS3)cc1 was read as VP16 counter 4.7%, Sfp inh 15.8µM*, PLK1 PBD inh 7.52µM*, ALDH1A1 inh 10µM*, RORg inh -12.3% and Sfp PPTase conf 16.7µM*.
`O=S(=O)(Nn1cnnc1)c1ccccc1` gave VP16 counter 19.5%, Sfp inh 2.0%, PLK1 PBD inh -7.5%, ALDH1A1 inh 3.7% and RORg inh -41.1%.
For COc1ccc(Nc2nc3[nH]c(=O)cc(O)c3s2)cc1 the results were VP16 counter -11.5%, Sfp inh 3.98µM*, PLK1 PBD inh -12.9%, ALDH1A1 inh 1.6%, RORg inh 11.5%, Sfp PPTase conf 18.7µM* and Sfp PPTase gel inactive.
COc1cc(C(=O)N2CCCC(c3cc(C(=O)NCc4ccc(F)cc4)no3)C2)cc(OC)c1C (stereo not given) was read as PLK1 PBD inh -3.8%.
For CC1CC(C)(C)NC(=S)O1 (stereo not given) the results were VP16 counter -7.4%, Sfp inh -6.5%, PLK1 PBD inh inconclusive, ALDH1A1 inh 5.9% and RORg inh 2.4%.
Screening Cn1ccnc1C(O)c1cc(C(C)(C)C)c(O)c(C(C)(C)C)c1 (stereo not given) returned VP16 counter inconclusive, Sfp inh 44.7µM*, PLK1 PBD inh -27.3%, ALDH1A1 inh inconclusive, RORg inh 10µM* and Sfp PPTase conf 46.9µM*.
Screening CCN(CC)c1ccc(/C=C/c2nc3ccccc3s2)cc1 returned VP16 counter 7.08µM*, Sfp inh 17.8µM*, ALDH1A1 inh 13.5%, RORg inh 1.58µM*, Sfp PPTase conf 33.2µM* and Sfp PPTase gel inactive.
`COc1cccc(=O)c2c(C)n(-c3cc(C)cc(C)c3)c(C)c12` gave VP16 counter -5.5%, Sfp inh -23.8%, PLK1 PBD inh -12.1%, ALDH1A1 inh -5.1% and RORg inh -19.7%.
COc1ccc(OC)c(Nc2nc(=O)c3cccnc3s2)c1 was read as VP16 counter 3.16µM*, Sfp inh 2.82µM*, PLK1 PBD inh 6.7µM*, ALDH1A1 inh 2µM*, RORg inh 4.47µM* and Sfp PPTase conf 18.7µM*.
For CC1(C)OC(=O)N(NCc2ccccc2)C1(C)O (stereo not given) the results were VP16 counter 6.1%, Sfp inh 8.5%, PLK1 PBD inh 3.7% and RORg inh -1.9%.
